One assay deals with Albumin (Bos taurus) (UniProt P02769). Put plainly: compounds binding labelled BSA control protein – biochemical, small-molecule microarray, Alexa647 label, 635/667 nm fluorescence, artefact control for SMM control protein annotation, profiling panel (AID 1118).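 Note: score merges 667 nm emission intensity and signal-to-noise per printed compound spot.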 Conditions: BSA-A647 binding, fluorescence 635 nm, higher = more signal.
The nature of assay [1]: probe aXIP binding to arrayed compounds – biochemical, NeuroSMM set, 635/667 nm fluorescence, primary screen (AID 1119).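 Note: probe is the protein aXip251-270 applied at 1 µg/mL to compound-printed slides; binding of probe to printed compounds measured as 667 nm fluorescence plus signal to noise.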 Conditions: small-molecule microarray, higher = more signal, called active from +8 up or from −8 down.
Assay [2] is described as follows: probe aNOTCH3 binding on compound microarray – biochemical, small-molecule microarray, 635/667 nm fluorescence, primary screen (AID 1120).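 Note: probe is a biotin-tagged antibody raised against NOTCH3 rather than NOTCH3 protein; score merges spot fluorescence near 667 nm with spot signal to noise.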 Conditions: higher = more signal.
A short description of assay [3]: probe aNOTCH2 binding on compound microarray – biochemical, small-molecule microarray, 635/667 nm fluorescence, primary screen (AID 1121).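 Note: score merges feature fluorescence read at 667 nm with its signal to noise.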 Conditions: higher = more signal.
Assay [4] concerns the target Carbonic anhydrase 2 (Homo sapiens) (UniProt P00918). Put plainly: compounds binding carbonic anhydrase 2 – biochemical, small-molecule microarray, Alexa647-labelled CAII, profiling panel (AID 1122). Conditions: CAII-A647 binding fluorescence, higher = more signal.
Assay [5] in a line: COS7 lysate on small-molecule microarray, probe aHis, 635 nm (AID 1123).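 Note: z-score combines 667nm fluorescence intensity with signal-to-noise per printed compound spot.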 Conditions: COS7 cell lysate, fluorescence, higher = more signal.
Assay [6] in a line: probe aLAP1 signal on lysate-treated microarray – cell lysate, small-molecule microarray, COS7 lysate, primary screen (AID 1124).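 Note: lysate comes from COS7 cells expressing LAP1 and is applied at 0.3 µg/mL; score merges spot fluorescence near 667 nm with signal-to-noise over triplicate slides.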 Conditions: probe aLAP1, fluorescence, higher = more signal.
The next assay relates to Sam68 (KHDRBS1). As to the kind of experiment: compounds binding KHDRBS1 protein – biochemical, small-molecule microarray, 635 nm fluorescence, primary screen (AID 1125).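 Note: score merges 667 nm channel intensity with signal to noise over triplicate slides.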 Conditions: higher = more signal.
Assay [7] relates to Chordin-like protein 2 (CHRDL2). Put plainly: compounds binding chordin-like 2 – biochemical, small-molecule microarray, 635 nm fluorescence, primary screen (AID 1126).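 Note: printed compound slides probed with Chrdl2 protein at 4 µg/mL for 1 h at 4 C; score merges 667 nm emission intensity with signal to noise over three replicate slides.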 Conditions: fluorescence 635 nm, higher = more signal.
For assay [8], the target named is Concanavalin-A (Canavalia ensiformis) (UniProt P02866). Put plainly: compounds binding concanavalin A lectin – biochemical, small-molecule microarray, Alexa647 label, 635 nm, artefact control for SMM control protein annotation, primary screen (AID 1127).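 Note: z combines 667 nm emission intensity with signal-to-noise across three replicate slides.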 Conditions: ConA-A647 binding fluorescence, higher = more signal.
Sequence of Concanavalin-A (Canavalia ensiformis) (P02866 whole entry, looked up): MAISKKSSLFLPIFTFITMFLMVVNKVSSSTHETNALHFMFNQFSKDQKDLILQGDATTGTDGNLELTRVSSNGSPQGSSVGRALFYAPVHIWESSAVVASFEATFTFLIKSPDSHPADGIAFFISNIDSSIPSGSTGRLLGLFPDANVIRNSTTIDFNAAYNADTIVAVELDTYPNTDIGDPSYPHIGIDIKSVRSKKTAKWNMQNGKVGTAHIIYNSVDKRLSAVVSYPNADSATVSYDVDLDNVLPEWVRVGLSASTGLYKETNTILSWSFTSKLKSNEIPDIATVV

The structures appear in SMILES notation. Calls of active or inactive are those of the source.

Sequence of Albumin (Bos taurus) (P02769 whole entry, looked up): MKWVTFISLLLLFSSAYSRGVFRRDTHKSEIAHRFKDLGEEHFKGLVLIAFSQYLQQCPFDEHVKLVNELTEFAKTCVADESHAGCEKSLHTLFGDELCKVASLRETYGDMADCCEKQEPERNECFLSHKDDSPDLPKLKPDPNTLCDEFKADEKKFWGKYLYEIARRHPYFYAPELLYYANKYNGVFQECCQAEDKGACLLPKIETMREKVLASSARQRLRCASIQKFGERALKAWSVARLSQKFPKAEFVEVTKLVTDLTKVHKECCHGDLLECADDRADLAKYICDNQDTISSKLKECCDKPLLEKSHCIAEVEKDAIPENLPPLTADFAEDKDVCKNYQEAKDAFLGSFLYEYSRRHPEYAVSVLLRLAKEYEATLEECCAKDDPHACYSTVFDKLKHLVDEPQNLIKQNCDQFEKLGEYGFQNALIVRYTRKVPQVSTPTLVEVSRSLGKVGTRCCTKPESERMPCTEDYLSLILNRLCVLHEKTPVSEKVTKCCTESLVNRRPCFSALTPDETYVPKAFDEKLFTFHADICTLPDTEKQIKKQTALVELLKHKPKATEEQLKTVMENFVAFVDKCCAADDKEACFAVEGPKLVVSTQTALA

Regarding `Cc1ccc(F)cc1S(=O)(=O)N[C@@H]1CCN(Cc2ccc(OC(C)C)cc2)C1`, the composite z-score was 0.175 with Albumin (Bos taurus); -0.201 in [2]; -0.154 in assay [3]; 0.359 in assay [4]; -0.453 in assay [5]; -0.182 in assay [6]. Besides, the composite z-score is -0.649 in the assay on Sam68 (KHDRBS1), 0.504 in assay [7] and -1.41 in assay [8]. Further, the composite Z-score in [1] is -0.491 (inactive).
Regarding `C=CCOC(=O)[C@@H]1[C@H]2C(=O)O[C@H](c3ccccc3)[C@H](c3ccccc3)N2[C@H](c2ccc(OCCOC(=O)[C@H]3C[C@H]4C(=O)N[C@@H](CCCCN(C)C)C(=O)N4[C@H]3c3cccc(OCCO)c3)cc2)[C@@]12C(=O)Nc1ccc(I)cc12`, the composite z-score was -0.624 with Albumin (Bos taurus); 0.194 in [2]; -0.14 in assay [3]; 0.507 in [4]; 1.64 in assay [5]; 0.168 in assay [6]. For the same compound, the composite z-score in the assay with Sam68 (KHDRBS1) came to 1.25; in [7], 0.798; in [8] it was 1.15. Also, the composite Z-score in assay [1] was 0.204 (inactive).
Take `COC1(C)CN(Cc2ccccc2Br)[C@H](/C=C/c2ccccc2)[C@H](Cc2ccccc2)O1` (stereo not given in full): the composite z-score was -0.403 with Albumin (Bos taurus); -0.236 in [2]; -0.198 in [3]; 0.0397 in assay [4]; 0.203 in assay [5]; -0.195 in assay [6]. Moreover, the values for the composite z-score (in the assay with Sam68 (KHDRBS1); in [7]; in [8]) were -0.435, -0.77 and -0.0737, respectively. The composite Z-score in assay [1] was 0.0873 (inactive).
Turning to `C[C@H]1C2=C3C(CC[C@H]4C(OCc5ccc(F)cc5C(F)(F)F)OC[C@](C)([C@@H]34)N(C(=O)OC(C)(C)C)C2)C2COC(=O)OCC21` (stereo not given in full), the composite z-score with Albumin (Bos taurus) came out at 0.963; in assay [2], 0.242; in assay [3] it was 0.183; in assay [4], 0.754; in assay [5], 2.93; in assay [6], 0.399. For the same compound, the composite z-score with Sam68 (KHDRBS1) was 1.31; in [7], -1.67; in [8], 1.1. Also, in assay [1], the composite Z-score was -0.0452 (inactive).
Take `NCCCCCCNC(=O)[C@@H]1C[C@@H]2C(=O)N3CCC[C@H]3C(=O)N2[C@@H]1c1ccc(O)cc1`: the composite z-score is 0.654 in the assay with Albumin (Bos taurus); -0.0647 in [2]; -0.182 in assay [3]; 0.291 in assay [4]; 1.32 in assay [5]; 0.81 in assay [6]. For the same compound, the composite z-score in the assay with Sam68 (KHDRBS1) came out at 1.25; in assay [7] it was 0.417; in [8] it was 1.15. Also, the composite Z-score in assay [1] is -0.259 (inactive).
In the case of `COc1ccc([Si](C)(C)[C@H]2[C@H](CC(=O)N3Cc4ccccc4C[C@H]3CO)O[C@@]3(C(=O)N(Cc4cccc(N5CCCCC5=O)c4)c4ccccc43)[C@@H]2C)cc1`, the composite z-score in the assay with Albumin (Bos taurus) is 0.26; in assay [2] it was -0.0044; in assay [3], -0.14; in assay [4] it was 0.498; in [5] it was 0.951; in [6], 0.0263. For the same compound, the composite z-score was 0.724 in the assay on Sam68 (KHDRBS1), 1.19 in assay [7] and 1.05 in assay [8]. Moreover, the composite Z-score in [1] is 0.424 (inactive).
As to `CCOC(=O)C[C@H]1[C@H](OC(=O)c2ccc(-c3ccccc3)cc2)[C@@H](NC(=O)c2ccc3ccccc3n2)c2cc(OCCCO)ccc2N1C(=O)c1ccccc1`, the composite z-score in the assay with Albumin (Bos taurus) is 0.58; in [2] it was 0.0916; in assay [3] it was -0.0613; in assay [4], 0.14; in [5], 0.554; in [6] it was 0.0488. In addition, the composite z-score worked out at 1.25 in the assay on Sam68 (KHDRBS1), 0.423 in assay [7] and 1.04 in assay [8]. For the same compound, the composite Z-score in assay [1] was -0.202 (inactive).
Regarding `O=C1O[C@@H](c2ccccc2)[C@@H](c2ccccc2)N2[C@@H](c3ccccc3OCCO)[C@]3(C(=O)Nc4ccccc43)[C@@H](C(=O)NC[C@H](O)c3ccccc3)[C@H]12`, the composite z-score with Albumin (Bos taurus) is 0.641; in assay [2], -0.213; in assay [3], -0.14; in assay [4] it was 0.586; in assay [5] it was 1.32; in assay [6] it was 0.487. For the same compound, the composite z-score in the assay on Sam68 (KHDRBS1) is 0.9; in [7] it was -1.15; in [8], 0.196. Besides, the composite Z-score in assay [1] was -0.0662 (inactive).
As to `C=C(C(=O)CC[C@H](OC(C)=O)c1cccc(OCCO)c1)C(C)C`, the composite z-score in the assay with Albumin (Bos taurus) was -0.757; in [2], -0.135; in assay [3], -0.148; in [4], -0.382; in assay [5], 0.409; in assay [6], -0.326. Besides, the composite z-score in the assay with Sam68 (KHDRBS1) is -0.0177; in assay [7], -1.23; in [8], -1.21. Besides, the composite Z-score in assay [1] is 0.562 (inactive).
Regarding `CC(C)N1CC=CC23O[C@@H]4C=CCOC(=O)[C@@H]4[C@H]2C(=O)N(C(C)CO)[C@@H]3C1=O` (stereo not given in full), the composite z-score was -0.385 in the assay with Albumin (Bos taurus); -0.149 in assay [2]; -0.0891 in [3]; 0.406 in [4]; 0.0561 in assay [5]; 1.06 in assay [6]. Besides, the composite z-score with Sam68 (KHDRBS1) was -0.876; in assay [7], -1.03; in [8], 0.261. In addition, the composite Z-score in assay [1] was 0.365 (inactive).
For the compound `O=C1OC[C@@H](c2ccccc2)N2CC(/C=C/c3ccccc3)=CC12` (stereo not given in full), the composite z-score with Albumin (Bos taurus) was 0.0154; in assay [2], -0.36; in [3] it was -0.189; in assay [4], 0.453; in assay [5], -0.428; in assay [6], 0.133. For the same compound, the composite z-score in the assay with Sam68 (KHDRBS1) was -1.57; in assay [7], -0.713; in assay [8] it was -0.044. The composite Z-score in assay [1] is 0.142 (inactive).
In the case of `COc1cc(CO)cc(I)c1O[C@H]1C=C(C(=O)NCCO)C[C@@H](NCc2ccccc2F)[C@@H]1O`, the composite z-score with Albumin (Bos taurus) was 0.162; in [2] it was 0.0979; in assay [3], -0.179; in assay [4], 0.218; in [5], 0.558; in assay [6] it was 0.303. Further, the composite z-score in the assay with Sam68 (KHDRBS1) stood at 1.02; in assay [7] it was 0.486; in assay [8] it was 0.746. Further, the composite Z-score in assay [1] is 0.235 (inactive).
As for `CC(C)(C)OC(=O)CC[C@@]1(C(=O)O)N=C(c2ccc(OCCCO)cc2)O[C@@H]1c1ccccc1CN=[N+]=[N-]`, the composite z-score with Albumin (Bos taurus) was determined as 0.939; in assay [2], 0.1; in [3], 0.046; in assay [4], 0.849; in assay [5], 2.23; in [6], 0.312. In addition, the composite z-score in the assay with Sam68 (KHDRBS1) is 0.76; in assay [7], -0.309; in assay [8], 1.18. In addition, in [1], the composite Z-score was 0.242 (inactive).
In the case of `C=C(CCCC)/C(=C/C[C@@H](OC(C)=O)c1ccc(CO)o1)c1cc(C(=O)OC)ccc1OC`, the composite z-score is 0.557 in the assay with Albumin (Bos taurus); -0.0195 in [2]; -0.0741 in assay [3]; 0.57 in [4]; 0.69 in assay [5]; 0.557 in assay [6]. The results for the composite z-score (in the assay with Sam68 (KHDRBS1); in assay [7]; in assay [8]) were 1.29, 0.182 and 0.851, respectively. Also, in assay [1], the composite Z-score is 0.378 (inactive).

(Values after PubChem BioAssay.)
